# From the supplement of paper PMC3545927
# This is one part of the list. How many sequences the whole screen found active is unknown.
# B1: HC553 (peptide)
# chain: CAGAVYTFYGAGNASASA
# B2: HC2289 (peptide)
# chain: CADYEVVTSTAGNASASA
# B3: HC1291 (peptide)
# chain: CAAEEDEREIAGNASASA
# B4: HC1653 (peptide)
# chain: CASHARPRWIAGNASASA
# B5: FS-1272 (peptide)
# chain: CARSHRMRRHAGNASASA
# B6: FS-1688 (peptide)
# chain: CARCYRSCETAGNASASA
# B7: HC306 (peptide)
# chain: CAFTFSPRRHAGNASASA
# B8: FS-2852 (peptide)
# chain: CASSKRAEAPAGNASASA
# B9: HC662 (peptide)
# chain: CASARRGREIAGNASASA
# B10: FS-1792 (peptide)
# chain: CARSHRSCRTAGNASASA
# B11: FS-1791 (peptide)
# chain: CARSHRDTATAGNASASA
# B12: FS-1418 (peptide)
# chain: CASSKRNRRHAGNASASA
# B13: HC1562 (peptide)
# chain: CAYLTRDPTTAGNASASA
# B14: HC2288 (peptide)
# chain: CADWEVVTSTAGNASASA
# B15: HC1410 (peptide)
# chain: CAKANLLSVEAGNASASA
# B16: HC2500 (peptide)
# chain: CASCPCSAHLAGNASASA
# B17: HC2020 (peptide)
# chain: CAVCCCSMSYAGNASASA
# B18: HC984 (peptide)
# chain: CATCMSADLEAGNASASA
# B19: HC225 (peptide)
# chain: CAGFADLMGYAGNASASA
# B20: HC210 (peptide)
# chain: CASPRGSRPSAGNASASA
# B21: FS-945 (peptide)
# chain: CAMSMRVRRHAGNASASA
# B22: FS-300 (peptide)
# chain: CASPNRSRRHAGNASASA
# B23: HC837 (peptide)
# chain: CAGSVTVPHPAGNASASA
# B24: HC520 (peptide)
# chain: CAVVLLFLLLAGNASASA
# B25: HC871 (peptide)
# chain: CALDVSVIPTAGNASASA
# B26: HC894 (peptide)
# chain: CADPTFTIETAGNASASA
# B27: HC1904 (peptide)
# chain: CATTPCSGIWAGNASASA
# B28: HC1137 (peptide)
# chain: CAVTQLLRRLAGNASASA
# B29: HC971 (peptide)
# chain: CAPTPLLYRLAGNASASA
# B30: FS-1554 (peptide)
# chain: CAPSRRQQRAAGNASASA
# B31: FS-1054 (peptide)
# chain: CAPSCRYRRLAGNASASA
# B32: FS-1555 (peptide)
# chain: CAPSRRTRRLAGNASASA
# B33: FS-60 (peptide)
# chain: CALWGRTRRLAGNASASA
# B34: HC1705 (peptide)
# chain: CAMELCSQHLAGNASASA
# B35: HC18 (peptide)
# chain: CAMEENSQHLAGNASASA
# B36: HC355 (peptide)
# chain: CAGGSAGHTVAGNASASA
# B37: HC1999 (peptide)
# chain: CAPVCCSMSYAGNASASA
# B38: HC1156 (peptide)
# chain: CAFKTWLKAKAGNASASA
# B39: FS-1014 (peptide)
# chain: CAIPDRLRKCAGNASASA
# B40: HC1586 (peptide)
# chain: CASVLIARDQAGNASASA
# B41: FS-986 (peptide)
# chain: CADPQRSRRCAGNASASA
# B42: FS-498 (peptide)
# chain: CASGARRRRCAGNASASA
# B43: FS-623 (peptide)
# chain: CAQSLRCRRCAGNASASA
# B44: FS-503 (peptide)
# chain: CASQLRYRRCAGNASASA
# B45: HC1550 (peptide)
# chain: CADLELITSCAGNASASA
# B46: FS-989 (peptide)
# chain: CAEHHRSRRCAGNASASA
# B47: FS-1558 (peptide)
# chain: CAQVMRRRRCAGNASASA
# Target: furin, P09958
# Sequence (P09958 whole entry): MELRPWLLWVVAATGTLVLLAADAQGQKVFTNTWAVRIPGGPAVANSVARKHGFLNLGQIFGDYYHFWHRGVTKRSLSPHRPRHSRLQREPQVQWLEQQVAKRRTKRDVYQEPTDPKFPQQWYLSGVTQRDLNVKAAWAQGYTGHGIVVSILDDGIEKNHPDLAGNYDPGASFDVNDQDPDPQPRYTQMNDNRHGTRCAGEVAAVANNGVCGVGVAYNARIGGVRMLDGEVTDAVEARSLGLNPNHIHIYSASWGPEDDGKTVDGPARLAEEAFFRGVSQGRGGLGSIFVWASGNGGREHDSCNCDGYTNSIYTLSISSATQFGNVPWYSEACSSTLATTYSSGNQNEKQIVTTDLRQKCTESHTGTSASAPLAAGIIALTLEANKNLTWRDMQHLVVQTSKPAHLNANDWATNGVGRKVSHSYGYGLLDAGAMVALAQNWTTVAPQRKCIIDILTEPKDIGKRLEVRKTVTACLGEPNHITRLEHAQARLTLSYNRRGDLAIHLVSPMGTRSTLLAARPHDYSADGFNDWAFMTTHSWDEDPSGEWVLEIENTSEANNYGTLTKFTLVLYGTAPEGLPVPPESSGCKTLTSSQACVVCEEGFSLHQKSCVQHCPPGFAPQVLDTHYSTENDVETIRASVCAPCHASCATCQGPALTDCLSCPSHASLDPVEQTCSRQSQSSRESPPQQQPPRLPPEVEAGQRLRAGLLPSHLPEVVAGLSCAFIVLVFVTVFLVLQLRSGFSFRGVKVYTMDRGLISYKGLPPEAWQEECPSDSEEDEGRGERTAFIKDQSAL
# Test: furin cleavage Z-score vs untreated control; higher = more cleavage, active = 3.5 or more, inactive = 1 or less, 8 variable residues between constant flanks
# Method: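 Multiplexed peptide-cDNA fusion cleavage assay. 8-mer variable peptides flanked by constant Cys-Ala (N-term) and Ala-Gly-Asn-Ala-Ser-Ala-Ser-Ala (C-term) and conjugated to a cDNA oligonucleotide were bead-immobilised via the N-terminus. They were treated with purified furin at a 1:10 enzyme:substrate ratio in 50 mM HEPES pH 7.5, 1 mM CaCl2, 100 mM NaCl for 7.5, 15 or 30 min. Released cDNA was counted by next-generation sequencing, and log counts versus no-furin controls were lowess-adjusted and converted to robust Z-scores.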
Sequence,furin cleavage Z-score (7.5 min),furin cleavage Z-score (15 min),furin cleavage Z-score (30 min)
B1,-0.781 (inactive),-1.17 (inactive),-0.823 (inactive)
B2,0.403 (inactive),0.654 (inactive),0.0996 (inactive)
B3,-0.251 (inactive),-1.7 (inactive),-0.863 (inactive)
B4,0.938 (inactive),1.44,0.423 (inactive)
B5,12.9 (active),13.7 (active),9.81 (active)
B6,-1.32 (inactive),0.463 (inactive),-0.398 (inactive)
B7,-1.3 (inactive),-0.113 (inactive),-0.24 (inactive)
B8,-1.06 (inactive),-1.45 (inactive),0.412 (inactive)
B9,7.44 (active),8.55 (active),8.19 (active)
B10,0.788 (inactive),2.22,3.59 (active)
B11,0.447 (inactive),1.01,-0.325 (inactive)
B12,10.5 (active),12 (active),10.1 (active)
B13,-1.51 (inactive),-0.691 (inactive),-1.7 (inactive)
B14,-1.03 (inactive),-0.418 (inactive),-0.194 (inactive)
B15,-0.514 (inactive),-0.264 (inactive),-1.3 (inactive)
B16,0.854 (inactive),-0.381 (inactive),0.717 (inactive)
B17,0.181 (inactive),1.69,1.02
B18,0.644 (inactive),0.775 (inactive),1.54
B19,-1.18 (inactive),-0.646 (inactive),-1.14 (inactive)
B20,0.189 (inactive),0.149 (inactive),-0.107 (inactive)
B21,10 (active),10.3 (active),7.98 (active)
B22,9.77 (active),10.7 (active),7.23 (active)
B23,0.881 (inactive),0.63 (inactive),0.486 (inactive)
B24,-0.794 (inactive),-0.656 (inactive),-1.88 (inactive)

Sequence,furin cleavage Z-score (7.5 min),furin cleavage Z-score (15 min),furin cleavage Z-score (30 min)
B25,-2.6 (inactive),-1.18 (inactive),-0.758 (inactive)
B26,-0.863 (inactive),-0.464 (inactive),-0.935 (inactive)
B27,-0.536 (inactive),0.611 (inactive),-1.36 (inactive)
B28,0.0354 (inactive),-1.42 (inactive),-1.96 (inactive)
B29,-0.296 (inactive),0.704 (inactive),0.366 (inactive)
B30,9.53 (active),8.72 (active),7.58 (active)
B31,4.67 (active),7.06 (active),7.38 (active)
B32,7.98 (active),11.7 (active),8.56 (active)
B33,1.66,4.15 (active),3.16
B34,2.69,0.76 (inactive),2.04
B35,0.787 (inactive),0.956 (inactive),2.04
B36,0.866 (inactive),-0.487 (inactive),0.0302 (inactive)
B37,0.302 (inactive),-0.969 (inactive),1.74
B38,-0.496 (inactive),-0.829 (inactive),-0.782 (inactive)
B39,-0.934 (inactive),-0.376 (inactive),-0.995 (inactive)
B40,0.606 (inactive),0.779 (inactive),-0.441 (inactive)
B41,0.928 (inactive),0.649 (inactive),1.13
B42,0.58 (inactive),0.416 (inactive),0.773 (inactive)
B43,-0.625 (inactive),-0.00103 (inactive),-0.127 (inactive)
B44,5.96 (active),7.81 (active),5.84 (active)
B45,0.66 (inactive),-0.229 (inactive),0.498 (inactive)
B46,2.96,3.54 (active),3.96 (active)
B47,7.16 (active),5.85 (active),4.82 (active)
